# Source: PubChem (The Scripps Research Institute Molecular Screening Center)
# Most compounds without a hit are left out; they make up all but 2% or so of the library.
# LYPLA2 counter: blocks human lysophospholipase 2, a PME1 counter-screen. O95372. recombinant LYPLA2, FP-Rh probe fluorescence polarization. inhibition, % at 5.9 µM. actives 0.38% (n = 320,000). AID 2177;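 active = inhibition above the screen-wide mean plus 3 SD, limit set per campaign, cut at about 26% in these data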;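 also: 0% = LYPLA2 with DMSO and 100% = wells lacking LYPLA2 enzyme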
# PME-1 inh: blocks human protein phosphatase methylesterase 1. actives 0.53% (n = 320,000). AID 2130. inhibition, % at 5.9 µM. recombinant PME-1, FP-Rh probe fluorescence polarization;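 active = inhibition above the campaign mean of all compounds plus 3 SD, cut at about 26% in these data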;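 also: competitive labeling of PME-1 active site by serine hydrolase directed probe; 0% = PME-1 with DMSO and 100% = wells lacking PME-1 enzyme; inhibitors block probe labeling so polarization falls and inhibition rises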
# LYPLA1 counter: counter-screen for PME1 inhibitors: inhibitors of human LYPLA1 | O75608 | recombinant LYPLA1, FP-Rh probe fluorescence polarization | inhibition, % at 5.9 µM | actives 0.16% (n = 320,000) | AID 2174;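 active = inhibition above the mean of all tested compounds plus 3 SD, set per campaign, cut at about 14% in these data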;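 also: inhibitors block serine hydrolase probe labeling of LYPLA1 so polarization falls; 0% = enzyme with DMSO and 100% = wells lacking LYPLA1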
# GSTO1 inh: GSTO1 inhibition, counter-screen for RBBP9 inhibitors | inhibition, % at 5.96 µM | P78417 | actives 1.1% (n = 300,000) | AID 1974 | recombinant GSTO1, activity-based probe fluorescence polarization;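 active = inhibition above the campaign mean inhibition plus 3 SD, cut at about 35% in these data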;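 also: 0% = GSTO1-1 with DMSO and 100% = wells lacking GSTO1-1 enzyme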
# PREPL inh: inhibits the human prolyl oligopeptidase-like enzyme | recombinant PREPL, fluorescence polarization activity-based probe | inhibition, % at 5.96 µM | actives 0.68% (n = 320,000); in the data active = inhibition above about 43%;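 also: 0% = enzyme with DMSO and 100% = wells lacking enzyme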
# Target sequence (Q4J6C6 whole entry, looked up): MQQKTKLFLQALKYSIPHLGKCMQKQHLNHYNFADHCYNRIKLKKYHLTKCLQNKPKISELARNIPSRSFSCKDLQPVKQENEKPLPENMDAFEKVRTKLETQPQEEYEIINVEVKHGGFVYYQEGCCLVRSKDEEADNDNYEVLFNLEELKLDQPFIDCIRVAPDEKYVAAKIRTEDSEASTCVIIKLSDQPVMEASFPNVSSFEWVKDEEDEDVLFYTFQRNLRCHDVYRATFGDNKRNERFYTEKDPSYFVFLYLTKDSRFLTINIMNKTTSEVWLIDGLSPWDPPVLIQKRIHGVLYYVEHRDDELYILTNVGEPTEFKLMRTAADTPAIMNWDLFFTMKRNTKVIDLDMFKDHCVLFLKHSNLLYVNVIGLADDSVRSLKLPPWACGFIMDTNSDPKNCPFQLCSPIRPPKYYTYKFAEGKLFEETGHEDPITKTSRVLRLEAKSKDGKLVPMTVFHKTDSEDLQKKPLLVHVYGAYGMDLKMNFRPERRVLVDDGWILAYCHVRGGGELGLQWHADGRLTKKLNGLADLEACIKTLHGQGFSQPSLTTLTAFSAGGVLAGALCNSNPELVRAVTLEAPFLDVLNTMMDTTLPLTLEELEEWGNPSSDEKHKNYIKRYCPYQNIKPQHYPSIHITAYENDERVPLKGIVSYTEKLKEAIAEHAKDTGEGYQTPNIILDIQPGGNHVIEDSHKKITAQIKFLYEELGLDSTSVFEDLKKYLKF
# Fam108B inh: Fam108B inhibition, counter-screen for RBBP9 inhibitors; inhibition, % at 9.51 µM; recombinant Fam108B, FP-Rh probe fluorescence polarization; actives 0.33% (n = 300,000);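 active = inhibition above the screen mean inhibition plus 3 SD, computed separately per campaign, cut at about 18% in these data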;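 also: inhibitors lower polarization as less probe binds the enzyme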
# GSTO1 confirm: confirmation of human GSTO1 inhibitors | recombinant GSTO1, probe fluorescence polarization | actives 54% (n = 2,400) | inhibition, % at 5.96 µM | AID 2176 | shares compounds with GSTO1 inh;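 active = inhibition above the primary screen's cutoff, its mean inhibition plus 3 SD, cut at about 35% in these data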;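 also: loss of polarization as inhibitors block binding of rhodamine sulfonate ester activity probe; 0% = GSTO1 with DMSO and 100% = wells lacking GSTO1 enzyme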
# * hit, by the source's call; nt = not tested or not shown.
SMILES,LYPLA2 counter,PME-1 inh,LYPLA1 counter,GSTO1 inh,PREPL inh,Fam108B inh,GSTO1 confirm
COc1cccc2c(SCC(=O)N/N=C/c3ccc(O)c(O)c3)cc(C)nc12,-6.2,1.5,-6.9,61.7*,7.4,2.3,9.1
COC(=O)c1ccc(CC(=O)c2c(C)cc(O)cc2O)o1,-8.9,1.3,-7.0,43.2*,-4.9,1.3,11.7
N#C/C(=C\c1ccc(Oc2ccc(C(F)(F)F)cc2[N+](=O)[O-])cc1)c1nc2ccccc2[nH]1,-2.6,6.7,-0.9,-9.6,36.7,6.9,nt
O=C(Cn1cnc2ccccc2c1=O)c1ccccc1,7.9,6.4,1.2,1.8,-3.4,-4.1,nt
O=C(NCCCC1CCCC1)C1CCC(=O)N(Cc2cccc(F)c2)C1 (centres undefined),-2.4,1.9,-0.6,3.4,4.6,-0.6,nt
COC(=O)N/N=C/c1cn(CCOc2ccc(OC)cc2)c2ccccc12,12.7,2.2,-2.0,3.4,23.4,0.0,nt
O=[N+]([O-])c1cncc([N+](=O)[O-])c1Nc1cccc(O)c1,-4.2,-2.4,-0.2,70.0*,-6.7,2.3,13.2
CC1(C)CC(=O)C2=C(C1)N(C1CCCCC1)C(=O)C2(O)C(F)(F)F (centres undefined),3.5,-0.4,5.2,65.4*,5.4,-0.3,5.6
COc1ccc2nc3cccc(OC)c3nc2c1,4.5,-2.7,0.2,56.5*,3.6,8.0,87.4*
COC(=O)CCCC1=CC2=C(c3ccccc3)C(=O)C(C)(OC(=O)C3CCCC3)C(=O)C2=CN1Cc1ccc(OC)cc1 (centres undefined),4.7,-0.4,-2.1,40.7*,27.2,4.3,10.2
Cc1ccc(N=Cc2ccc[nH]2)c(O)c1,-2.0,7.3,-1.7,37.6*,19.3,5.0,1.8
CCN(Cc1nc2ccccc2c(=O)[nH]1)C(=O)c1cc2c(s1)CCCCC2,-3.2,-1.1,-3.5,nt,-9.2,nt,nt
Cc1cccc(C(=O)NC2C(=O)NNC2c2ccc(Cl)cc2)c1 (centres undefined),0.9,-1.7,-1.9,44.5*,-0.1,-2.0,5.5
C=C(C)C(=O)Nc1cccc(C2=NOC3(C2)C[C@H](C(N)=O)N(C(=O)/C=C/C)C3)c1 (some centres undefined),0.2,-2.1,0.8,4.7,0.3,-1.7,nt
O=C(CCl)Nc1c2c(nn1-c1ccccc1)CSC2,-2.3,-0.6,-3.2,97.9*,-0.6,-3.0,98.0*
Cc1ccc(-n2nc3c(=O)n(C(C)C(=O)NCCC4=CCCCC4)nc(C)c3c2C)cc1 (centres undefined),7.7,-0.2,-0.6,11.0,22.5,9.4,nt
COc1cc(NC(=O)c2cc(-c3ccco3)on2)cc(OC)c1OC,-9.3,5.0,-7.9,3.9,2.8,0.8,nt
O=C(CN1C(=O)C2C3C=CC(C3)C2C1=O)OCC(=O)c1ccc(Cl)c([N+](=O)[O-])c1 (centres undefined),5.7,6.8,-1.0,4.7,11.5,4.6,nt
CCOC(=O)N1CCN(C(=O)CCl)CC1,0.8,-2.0,2.4,77.2*,-2.2,-1.2,91.9*
Cc1ccc(-c2nc(Nc3cccc(O)c3)c3ccccc3n2)cc1,-32.3,-9.4,-28.0,-20.2,3.2,0.7,nt
O=C(NCc1cccnc1)C(=O)Nc1cc2c3c(c1)CC(=O)N3CCC2,4.3,5.9,0.7,8.2,20.4,-0.8,nt
Cc1cccc2c(N=NC(=O)c3ccc(NS(=O)(=O)c4cccs4)cc3)c(O)[nH]c12,-8.5,16.3,-6.5,nt,18.7,nt,nt
O=C(CNC(=O)C12CC3CC(CC(C3)C1)C2)Nc1ncccc1O,1.4,3.3,-0.9,nt,2.1,nt,nt
CCN(CC)c1ccc(N=Cc2cc(Br)ccc2O)cc1,-2.0,-0.3,-2.0,74.3*,11.5,-0.4,6.0
CCCCNC(=O)NC1(C(F)(F)F)Oc2ccccc2O1,-3.7,-2.2,-6.0,54.9*,2.8,-2.8,4.0
SMILES,LYPLA2 counter,PME-1 inh,LYPLA1 counter,GSTO1 inh,PREPL inh,Fam108B inh,GSTO1 confirm
CCN(CC)c1ccc2c(O)cc(=O)oc2c1,3.7,-2.4,-1.3,53.6*,29.2,6.4,8.7
COc1ccccc1C(=O)NC(=S)Nc1ccccc1N1CCCC1,-8.2,-1.5,-5.5,39.7*,19.5,0.2,8.3
CC(=O)c1cc2c(cc1NC(=O)c1cccc(S(=O)(=O)N3CCN(C)CC3)c1)OCO2,-2.5,1.3,-1.1,60.6*,16.3,7.3,21.8
COC(=O)CN1C(=O)C2(C(C#N)=C(N)Oc3c2c(C)nn3-c2ccccc2)c2ccccc21 (centres undefined),-2.0,4.0,-3.5,41.7*,-4.4,3.7,15.1
Cc1cc(C(=O)CN2C(=O)C(=O)N(CCC3=CCCCC3)C2=O)c(C)n1C,nt,nt,nt,nt,15.1,nt,nt
COc1ccc(CCNC(=O)COC(=O)c2ccccn2)cc1,nt,nt,nt,nt,1.9,nt,nt
Oc1c(Br)cc(Br)cc1C=Nc1cccc2ncccc12,-0.5,19.9,5.1,73.4*,26.5,16.4,6.1
CC(/C=C1\SC(=S)N(NS(=O)(=O)c2ccc(C)cc2)C1=O)=C\c1ccccc1,-4.1,-13.5,2.1,47.6*,-11.5,0.0,36.0*
COc1cccc(C(=O)OCC(=O)NCCC2=CCCCC2)c1,nt,nt,nt,nt,17.9,nt,nt
CCOC(=O)c1c(NC(=O)C(C)Sc2nnc(C)c(=O)[nH]2)sc2c1CCCC2 (centres undefined),1.0,-7.6,0.1,-45.6,-0.1,-5.4,nt
Cc1oc2c(c1C(=O)N1CCC(C)CC1)C(=O)c1ccccc1C2=O,2.0,-6.7,2.4,39.5*,2.4,0.1,8.4
Cn1nc(C(F)(F)F)c2cc(NC(=O)OCc3ccc(F)cc3)sc21,-13.0,-7.9,-7.7,1.7,23.3,-1.0,nt
COCCn1c(CN2CCN(C(=O)c3ccco3)CC2)nc2c1c(=O)n(C)c(=O)n2C,-0.8,-1.0,-2.2,-1.5,21.4,1.3,nt
CCN(CC)S(=O)(=O)c1ccc(C(=O)N(c2ccc(C)cc2)C2C=CS(=O)(=O)C2)cc1 (centres undefined),-1.8,-4.1,0.2,-8.1,14.3,0.3,nt
COc1cc(/C=C2/C(=O)NN(c3cccc(Cl)c3)C2=O)cc(OC)c1O,8.3,6.5,0.7,14.7,6.7,3.0,nt
COc1ccc(COCC(O)CN2CCC(CN3C(=O)c4cccc5cccc(c45)C3=O)CC2)cc1OC (centres undefined),5.4,2.8,2.6,-2.4,24.2,-0.5,nt
O=C(CSc1nnc(-c2ccco2)c(-c2ccco2)n1)c1ccccc1,-3.7,8.7,-6.1,43.8*,21.2,4.4,17.7
Nc1cc(N)c(OCC(F)(F)F)cc1OCC(F)(F)F,6.1,14.5,-0.9,79.7*,32.2,9.9,64.4*
COC(=O)CCN1CCc2cc(N=Nc3ccc([N+](=O)[O-])cc3)ccc21,5.7,5.3,-1.4,-3.5,2.7,-0.2,nt
